In PubChem BioAssay (NCATS):
Values joined by “and” are separate entries in the source; they are usually repeats but may differ in a detail not shown here. Equal values may be shown once. Results filed as inconclusive are left out. Entries that show only a call come without a potency. A number with no mark means an inactive call. Active and inactive are the calls of the source. The call rests on the fitted dose curve; in most records, active means well fitted curve in the direction sought with a large enough effect; inconclusive means small, poorly fitted or top-dose-only effect, or another doubt; inactive means no such curve, though single readings can be large; an effect the other way counts as inactive or inconclusive.

What was measured:
[1] = Viability qHTS for spleen associated tyrosine kinase inhibitor (SYKi) naive MV4-11 cells (AID 1963823); details: MV4-11 AML viability, CellTiter-Glo luminescence, 72 h; series mostly up to 45 µM; further: nearly all actives have a fitted effect of over 40% in size; further: potency means the concentration at half of the fitted maximal effect
Outline: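 CellTiter-Glo luminescence, 10 min room-temperature incubation, gave viability. Cells: naive MV4-11 (500/well), treated 72 hr at 37 C, 5% CO2.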

[2] = Viability qHTS for spleen associated tyrosine kinase inhibitor (SYKi) drug resistant MV4-11 cells (AID 1963824); details: SYKi-resistant MV4-11 viability, CellTiter-Glo, 72 h; series mostly up to 45 µM; further: nearly all actives have a fitted effect of over 35% in size; further: potency means the concentration at half of the fitted maximal effect
Outline: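 CellTiter-Glo luminescence, read 10 min after reagent addition, reports viability after a 72 hr compound exposure. Cells are an MV4-11 line made resistant to SYK inhibition, seeded at 500 per well onto compound-containing plates.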

[3] = Quantitative highthroughput screen to assess conditional lethalithy of NOMO1 cells grown in RPMI1640 with untreated serum (RPMI+s) (AID 1963876); details: NOMO1 AML cells in RPMI+serum, CellTiter-Glo viability, 48 h; series mostly up to 45.8 µM; further: nearly all actives have a fitted effect of over 35% in size
Outline: (§1)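 Each medium arm—HPLM with 10% dialyzed FBS, or RPMI1640 with 5 mM glucose and 10% untreated or dialyzed FBS—was screened against an 11-point, 3-fold compound titration for 48 h at 37 °C, with CellTiter-Glo luminescence as endpoint.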

[4] = Quantitative highthroughput screen to assess conditional lethalithy of NOMO1 cells grown in RPMI1640 with dialyzed fetal bovine serum (RPMI+ds) (AID 1963877); details: NOMO1 in RPMI+dialyzed FBS viability, ATP luminescence, 48 h; series mostly up to 45.8 µM; further: nearly all actives have a fitted effect of over 30% in size
Outline: as §1

[5] = Quantitative highthroughput screen to assess conditional lethalithy of NOMO1 cells grown in Human Plasma-Like Medium with dialyzed fetal bovine serum (HPLM+ds) (AID 1963878); details: NOMO1 AML cells in HPLM+ds, CellTiter-Glo viability, 48 h; series mostly up to 45.8 µM; further: nearly all actives have a fitted effect of over 35% in size
Outline: as §1

[6] = Quantitative highthroughput screen to assess conditional lethalithy of P12 Ichikawa cells grown in Human Plasma-Like Medium with dialyzed fetal bovine serum (HPLM+ds) (AID 1963879); details: ATP luminescence, 48 h; Potency: viability; series mostly up to 45.8 µM; further: nearly all actives have a fitted effect of over 35% in size; further: potency means the concentration at half of the fitted maximal effect
Outline: as §1

[7] = Quantitative highthroughput screen to assess conditional lethalithy of P12 Ichikawa cells grown in RPMI1640 with dialyzed fetal bovine serum (RPMI+ds) (AID 1963880); details: ATP luminescence, 48 h; Potency: P12-Ichikawa viability; series mostly up to 45.8 µM; further: nearly all actives have a fitted effect of over 35% in size; further: potency means the concentration at half of the fitted maximal effect
Outline: as §1

[8] = Quantitative highthroughput screen to assess conditional lethalithy of P12 Ichikawa cells grown in RPMI1640 with untreated serum (RPMI+s) (AID 1963881); details: ATP luminescence, 48 h; Potency: viability; series mostly up to 45.8 µM; further: nearly all actives have a fitted effect of over 35% in size; further: potency means the concentration at half of the fitted maximal effect
Outline: as §1

[9] = Quantitative highthroughput screen to assess conditional lethalithy of SEM cells grown in Human Plasma-Like Medium with dialyzed fetal bovine serum (HPLM+ds) (AID 1963882); details: SEM B-ALL cells in HPLM+ds, CellTiter-Glo viability, 48 h; series mostly up to 45.8 µM; further: nearly all actives have a fitted effect of over 35% in size; further: potency means the concentration at half of the fitted maximal effect
Outline: as §1

[10] = Quantitative highthroughput screen to assess conditional lethalithy of SEM cells grown in RPMI1640 with dialyzed fetal bovine serum (RPMI+ds) (AID 1963884); details: SEM B-ALL cells, RPMI+dialyzed FBS, CellTiter-Glo viability, 48 h; series mostly up to 45.8 µM; further: nearly all actives have a fitted effect of over 35% in size
Outline: as §1

[11] = Cellular viability qHTS for adrenocortical cancer (ACC) cell line SW-13 (AID 1963989); details: SW-13 ACC cells viability, CellTiter-Glo, 48 h; activity (max response): active compounds read low; further: nearly all actives have a fitted effect of over 65% in size; further: potency means the concentration at half of the fitted maximal effect;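 on activity (max response): cells grown in serum-free medium with ITS supplement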
Outline: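 Luminescent ATP read-out (CellTiter-Glo, 20 min at room temperature) measured metabolically competent SW-13 cells after 48 h compound treatment. Final concentrations spanned up to 46 uM; bortezomib served as positive control.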

[12] = Cellular viability qHTS for adrenocortical cancer (ACC) cell line NCI-H295R (AID 1963990); details: CellTiter-Glo ATP luminescence, 48 h; series mostly up to 46.1 µM; further: nearly all actives have a fitted effect of over 60% in size; further: potency means the concentration at half of the fitted maximal effect
Outline: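 IC50 and maximal efficacy derive from four-parameter logistic modelling of titration curves, with reads scaled between DMSO-only wells (0%) and doxorubicin hydrochloride (100% inhibition). Compounds spanned up to 46 uM over 48 h.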

[13] = Quantitative highthroughput screen to assess conditional lethalithy of SEM cells grown in RPMI1640 with unreated serum (RPMI+s) (AID 1963883); details: SEM B-ALL cells, CellTiter-Glo viability, 48 h; series mostly up to 45.8 µM; further: nearly all actives have a fitted effect of over 35% in size; further: potency means the concentration at half of the fitted maximal effect
Outline: as §1

Structure (SMILES)	Potency [1]	Potency [2]	Potency [3]	Potency [4]	Potency [5]	Potency [6]	Potency [7]	Potency [8]	Potency [9]	Potency [10]	activity (max response) [11] [%]	Potency [12]	Potency [13]	Potency [11]	viability (% of control) [1]	viability, % of control [2]
CCOC(=O)Nc1ccc(NCc2ccc(F)cc2)nc1N	14.8 µM (active)	16.6 µM (active)	inactive	inactive	inactive	inactive	inactive	inactive	inactive	inactive	-9.42	inactive				
CC(C)C[C@@H](N)[C@H](O)C(=O)N[C@H](C(=O)N[C@H](C(=O)N[C@@H](CC(=O)O)C(=O)O)C(C)C)C(C)C	inactive	inactive	inactive	inactive	inactive	inactive	inactive	inactive			-8.42	inactive	inactive			
COc1cc(C[C@@H](CO)[C@H](CO)Cc2ccc(O)c(OC)c2)ccc1O	inactive	inactive	inactive	inactive	inactive	inactive	inactive	inactive		inactive	-8.41	inactive	inactive			
CCNc1cc(NC2CCC(O)CC2)nc(Nc2ccc3c(ccn3Cc3ccccc3)c2)n1 (stereo not given)	8.33 µM (active)	14.6 µM (active)	inactive	inactive	inactive	inactive	inactive	inactive	inactive		-9.82	inactive				
CC(C)OC(=O)C(C)(C)Oc1ccc(C(=O)c2ccc(Cl)cc2)cc1	inactive	inactive	inactive	inactive	inactive	inactive	inactive	inactive				inactive	10.5 µM (active)			
Cc1onc(-c2ccccc2Cl)c1C(=O)N[C@@H]1C(=O)N2[C@@H]1SC(C)(C)[C@@H]2C(=O)O	inactive	inactive	inactive	inactive	inactive	inactive	inactive	inactive	inactive	inactive	0.896	inactive				
COc1cc2nc(N3CCN(C(=O)C4CCCO4)CC3)nc(N)c2cc1OC (stereo not given)	inactive	inactive	inactive	inactive	inactive	inactive	inactive	inactive			-21		inactive			
Cc1cnc(Nc2ccc(OCCN3CCCC3)cc2)nc1Nc1cccc(S(=O)(=O)NC(C)(C)C)c1	146 nM (active) and 186 nM (active)	366 nM (active) and 417 nM (active)	inactive	inactive	inactive	inactive	inactive	inactive	10.5 µM (active)			10 µM (active)		12.6 µM (active)		
COc1ccc(-c2nc3ccc(C4=NNC(=O)CC4C)cc3[nH]2)cc1 (stereo not given)	18.6 µM (active)	11.8 µM (active)	inactive	inactive	inactive	inactive	inactive	inactive		inactive		6.51 µM (active) and 14.1 µM (active)	inactive	18.4 µM (active) and 20 µM (active)		
CCC(c1ccc(O)cc1)C(CC)c1ccc(O)cc1 (stereo not given)	20.9 µM (active)	26.3 µM (active)	inactive	inactive	inactive	inactive	inactive	inactive				15.8 µM (active)		17.8 µM (active)		
CCc1cccc2c3c([nH]c12)C(CC)(CC(=O)O)OCC3 (stereo not given)	inactive	inactive	inactive	inactive	inactive	inactive	inactive	inactive			7.18	inactive				
COc1ccc(COc2cc3oc(=O)c4cc(C(C)O)ccc4c3cc2OC)cc1 (stereo not given)	inactive	8.2 µM (active) and 4.68 µM (active)	inactive	inactive	inactive	inactive	inactive	18.7 µM (active)	18.7 µM (active)			inactive				
Cc1ccc(C(=O)Nc2cccc(C(F)(F)F)c2)cc1Nc1nc(-c2cccnc2)nc2c1cnn2C	8.33 µM (active)	6.61 µM (active)	inactive	inactive	inactive	inactive	inactive	inactive						2.51 µM (active)		
Cc1cc(C(C)Nc2ccccc2)c2nc(N3CCOCC3)cc(=O)n2c1 (stereo not given)	9.2 µM (active) and 5.9 µM (active)	10.3 µM (active) and 9.34 µM (active)	inactive	inactive	inactive	inactive	inactive	inactive	inactive		-14.6	inactive				
Cn1cc(-c2ccncc2)c(-c2ccc(OCc3ccc4ccccc4n3)cc2)n1	4.11 µM (active)	7.42 µM (active)	inactive	inactive	inactive	14.8 µM (active)	8.33 µM (active)		inactive				inactive			
CCCCCN(C)CCC(O)(P(=O)(O)O)P(=O)(O)O			inactive	inactive	inactive	inactive	inactive	inactive		inactive	-15.6				73% [at 4.97 µM]	78.4% [at 4.97 µM]
